The list is not random: actives were taken first. Their share in the collection is about 2.1%.
COUP-TFII inh: NR2F2 transcriptional activity inhibitors, primary screen, cell-based, luciferase reporter, HEK293T, luminescence; COUP transcription factor 2 (Homo sapiens), P24468; HEK293T NGFI-A luciferase reporter; inhibition, % at 8.6 µM; 370,000 tested, 0.7% active;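 active = inhibition above a per-plate cutoff, mean inhibition of test wells between control levels plus 3 SD, cut at about 38% in these data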;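 also: cells cotransfected with COUP-TFII expression vector driving the NGFI-A reporter; 0% = median of COUP-TF2 test wells and 100% = reporter-only cells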
aDG glyco up: activators of alpha-DG glycosylation, primary screen, uHTS, Pro5-aDG cells, AlphaScreen | alpha-DG glycosylation AlphaScreen (IIH6); 0% Pro5, 100% B10-LARGE cell signal | activation, % at 10 µM | 360,000 tested, 0.22% active;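 active = activation of at least 8% versus controls, or a plate z-score of at least 8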;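 also: Pro5 are CHO cells carrying HIG-tagged alpha-DG that lacks glycosylation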
GalR3 antagonist: GalR3 antagonists in HEK293 cells, primary screen, cell-based, fluorescence readout. Galanin receptor type 3 (Homo sapiens), O60755. HEK293 GalR3-CNG cAMP membrane potential fluorescence; galR3 body fused to GalR1 C-terminus. inhibition, % at 3 µM. 360,000 tested, 0.44% active. AID 651719, 2012;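 active = inhibition above the screen-wide average plus 3 SD, cut at about 13% in these data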;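 also: forskolin and galanin both at EC90 stimulate the cells; cAMP rise reported by CNG channel membrane potential dye signal; 0% = forskolin plus galanin with DMSO and 100% = forskolin alone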
Target sequence (O60755 1-299 limits assumed): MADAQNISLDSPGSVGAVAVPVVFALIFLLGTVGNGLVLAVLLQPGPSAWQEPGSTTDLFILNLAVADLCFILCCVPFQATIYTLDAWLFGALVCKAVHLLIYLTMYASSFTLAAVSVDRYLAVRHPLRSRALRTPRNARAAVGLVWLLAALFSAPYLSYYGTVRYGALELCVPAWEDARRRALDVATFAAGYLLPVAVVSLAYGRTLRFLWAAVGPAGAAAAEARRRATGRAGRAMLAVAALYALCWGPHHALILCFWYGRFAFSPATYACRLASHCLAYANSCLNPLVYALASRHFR
Gli-Sufu antag: Gli-Sufu pathway antagonists, primary screen, luciferase luminescence, Sufu-KO-LIGHT cells, uHTS; 340,000 tested, 0.74% active; inhibition, % at 5 µM; AID 588413, 2011; Sufu-KO-LIGHT fibroblasts, Gli luciferase reporter luminescence;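 active = inhibition above about 55%, limit read from the data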;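 also: 0% = DMSO-treated cells and 100% = wells with medium but no cells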
Env fusion inh: inhibitors of HIV-1 Env-driven cell-cell fusion, primary screen, HeLa-JRFL effector, CEM21 target cells, luciferase. AID 651610, 2012. 360,000 tested, 1.1% active. inhibition, % at 12.3 µM;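 active = mean replicate inhibition score of at least 50 and every replicate individually at or above 50; inconclusive = only one of the two criteria met; inactive = mean below 50 and not all replicates reaching 50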;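 also: 0% = plate neutral controls and 100% = maraviroc near 300 nM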
Gal4-VP16 ctr: Gal4-VP16 luciferase reporter inhibitors, counter-screen for COUP-TFII antagonist project, cell-based, luminescence, HEK293 | shares compounds with COUP-TFII inh | AID 687007, 2013 | 2,500 tested, 25% active | inhibition, % at 8.5 µM; in the data active = inhibition above about 13%
NR2F2 inh conf: NR2F2 transcriptional activity inhibitors, confirmation, cell-based, luciferase reporter, HEK293, triplicate; shares compounds with COUP-TFII inh; HEK293 NGFI-A luciferase reporter, luminescence; inhibition, % at 8.5 µM; 2,500 tested, 45% active;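 active = mean inhibition over three repeats above a set limit taken from the earlier primary screen, cut at about 38% in these data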;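 also: 100% = cells given the luciferase reporter alone without the COUP-TF2 vector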
Numbers without * were called inactive; [ ] = remark or other dose.

How did C=C1CCC2C(C)(C)CCC[C@]2(C)[C@H]1CC1=C(O)C(=O)C(CO)=CC1=O (some centres not stated) do in these assays?
COUP-TFII inh: 55*; Gal4-VP16 ctr: 46*; NR2F2 inh conf: 62*

How did Nc1ccc2c(c1)C(=O)C(=O)c1ccccc1-2 do in these assays?
COUP-TFII inh: 102*; aDG glyco up: -1; GalR3 antagonist: 1; Gli-Sufu antag: 19; Gal4-VP16 ctr: 97*; NR2F2 inh conf: 110*

What do the screens show for `O=C(C[C@@H]1C=C[C@@H](NC(=O)C2CCOCC2)[C@H](CO)O1)NCC1CCCCC1`?
Env fusion inh: -5[16.7 µM]

What do the screens show for `COC(=O)c1ccc(N2C(c3ccsc3)=Cc3cc4c(cc3C2CC(=O)c2ccco2)OCO4)cc1` (configuration not stated)?
COUP-TFII inh: 43*; aDG glyco up: 0; GalR3 antagonist: -3; Env fusion inh: 0; Gal4-VP16 ctr: -1; NR2F2 inh conf: 8

Results for CO[C@H]1CC[C@@H]2CCOc3c(C#N)cccc3C(=O)N(C)[C@@H](C)C(=O)N(C)C[C@H]1O2 ?
Env fusion inh: -22[16.7 µM]

What do the screens show for `C[C@H](CO)N1C[C@H](C)[C@@H](CN(C)CC2CCCCC2)OCCCC[C@H](C)Oc2ccc(NS(=O)(=O)c3ccc(Cl)cc3)cc2C1=O`?
Env fusion inh: 8[16.7 µM]

Results for O=C(CCc1ccc(S(=O)(=O)N2CCOCC2)cc1)Nc1nc(COc2ccccc2)cs1 ?
COUP-TFII inh: 39*; aDG glyco up: 1; GalR3 antagonist: -10; Gli-Sufu antag: 18; Env fusion inh: 80*; Gal4-VP16 ctr: -2; NR2F2 inh conf: 18

Results for CCOc1ccc(-n2c(-c3ccc(OC)cc3)c[n+]3c2CCCCC3)cc1 ?
COUP-TFII inh: 83*; aDG glyco up: 0; GalR3 antagonist: 56*; Gli-Sufu antag: 87*; Env fusion inh: 67*; Gal4-VP16 ctr: 20*; NR2F2 inh conf: 72*

How did CCOC(=O)N1CCN(C(=O)c2ccc3c(c2)N(C)C(=O)/C(=C\c2ccc(OCC)c(OC)c2)S3)CC1 do in these assays?
COUP-TFII inh: 51*; aDG glyco up: 1; GalR3 antagonist: -3; Gli-Sufu antag: -8; Env fusion inh: 8; Gal4-VP16 ctr: 2; NR2F2 inh conf: 24

What do the screens show for `CN(c1ccccc1)S(=O)(=O)c1cccc(NC(=O)CN2CCCc3ccccc32)c1`?
COUP-TFII inh: 39*; aDG glyco up: 0; GalR3 antagonist: -2; Gli-Sufu antag: 18; Env fusion inh: 9; Gal4-VP16 ctr: 8; NR2F2 inh conf: 11

What do the screens show for `C[C@@H]1CN([C@H](C)CO)C(=O)c2cccc(NS(=O)(=O)c3cn(C)cn3)c2O[C@@H]1CN(C)Cc1ccccc1`?
Env fusion inh: 10[16.7 µM]

How did Cc1nc2ccccn2c1-c1ccnn1S(=O)(=O)c1ccc(F)cc1 do in these assays?
COUP-TFII inh: 49*; aDG glyco up: 2; GalR3 antagonist: 6; Gli-Sufu antag: 7; Env fusion inh: 15; Gal4-VP16 ctr: -2; NR2F2 inh conf: 11

Results for Cc1ccc(S(=O)(=O)N(C)C[C@@H]2Oc3c(cccc3N(C)C)C(=O)N([C@H](C)CO)C[C@@H]2C)cc1 ?
Env fusion inh: 12[16.7 µM]

Results for COc1ccc(S(=O)(=O)N(C)C[C@@H]2Oc3ncc(C#Cc4ccccc4)cc3C(=O)N([C@H](C)CO)C[C@@H]2C)cc1 ?
Env fusion inh: 8[16.7 µM]

What do the screens show for `Cc1ccc(C(=O)O/N=C(\N)c2ccccn2)c(C)c1`?
COUP-TFII inh: 78*; aDG glyco up: 1; GalR3 antagonist: -6; Gli-Sufu antag: 73*; Gal4-VP16 ctr: 65*; NR2F2 inh conf: 84*

Assay outcomes as filed in PubChem.
